From article PMC7862700, “An all-to-all approach to the identification of sequence-specific readers for epigenetic DNA modifications on cytosine”

Key:
Assay in all cases: DAPPL (digital affinity profiling via proximity ligation, sequencing); 10 mM Tris-HCl pH 7.5, 50 mM NaCl, 1 mM DTT, 4% glycerol, room temperature, 30 min; GST-TFs on glutathione beads, 16-mer random dsDNA library, 0.1% formaldehyde crosslink after washing; high values mean tight binding
FEV = target: T1, FEV (Homo sapiens, UniProt Q99581 1-238); settings: protein: recombinant; tags: N-terminal GST; dsDNA, one strand shown
T1 sequence: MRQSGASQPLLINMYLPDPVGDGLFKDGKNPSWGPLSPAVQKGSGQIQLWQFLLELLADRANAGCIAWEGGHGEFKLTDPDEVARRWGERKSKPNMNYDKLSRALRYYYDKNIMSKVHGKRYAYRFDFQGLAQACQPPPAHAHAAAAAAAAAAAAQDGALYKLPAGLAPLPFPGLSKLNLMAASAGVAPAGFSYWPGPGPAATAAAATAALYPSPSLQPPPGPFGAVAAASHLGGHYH
Procedure, shortened: (§1)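 Sequencing on an Illumina NextSeq500 followed washing, crosslinking with 0.1% formaldehyde, proximity ligation (BsaI/T4 ligase, 1 h, 37 °C) and PCR amplification of pools that had been incubated for 30 min at room temperature with 200 nmole of a random double-stranded 16-mer DNA library in Tris/NaCl/DTT/glycerol buffer. Each pool held DNA-barcoded human transcription factors, expressed in yeast as GST fusions and captured on glutathione beads, plus a tag-only sample. Binding signal is a hexamer's read frequency for a factor divided by its frequency in the tag-only sample.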

ETV5 = ETV5 (Homo sapiens, UniProt P41161 1-510); settings: protein: recombinant; tags: N-terminal GST; dsDNA, one strand shown
Procedure, shortened: as §1

HSF1 = HSF1 (Homo sapiens, UniProt Q00613 1-529); settings: protein: recombinant; tags: N-terminal GST; chain copies: 3; dsDNA, one strand shown
Procedure, shortened: as §1

SPIC = target: T2, SPIC (Homo sapiens, UniProt Q8N5J4 1-248); settings: protein: recombinant; tags: N-terminal GST; dsDNA, one strand shown
T2 sequence: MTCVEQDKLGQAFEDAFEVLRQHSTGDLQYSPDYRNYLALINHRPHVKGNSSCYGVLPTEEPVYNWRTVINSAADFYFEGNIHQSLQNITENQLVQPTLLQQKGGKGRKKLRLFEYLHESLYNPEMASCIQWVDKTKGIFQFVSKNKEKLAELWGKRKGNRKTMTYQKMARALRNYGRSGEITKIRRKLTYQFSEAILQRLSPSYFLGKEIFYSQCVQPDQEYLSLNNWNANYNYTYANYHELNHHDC
Procedure, shortened: as §1

ELF4 = ELF4 (Homo sapiens, UniProt Q99607 1-663); settings: protein: recombinant; tags: N-terminal GST; dsDNA, one strand shown
Procedure, shortened: as §1

ELK4 = target: T3, ELK4 (Homo sapiens, UniProt P28324-2 1-405); settings: protein: recombinant; tags: N-terminal GST; dsDNA, one strand shown
T3 sequence: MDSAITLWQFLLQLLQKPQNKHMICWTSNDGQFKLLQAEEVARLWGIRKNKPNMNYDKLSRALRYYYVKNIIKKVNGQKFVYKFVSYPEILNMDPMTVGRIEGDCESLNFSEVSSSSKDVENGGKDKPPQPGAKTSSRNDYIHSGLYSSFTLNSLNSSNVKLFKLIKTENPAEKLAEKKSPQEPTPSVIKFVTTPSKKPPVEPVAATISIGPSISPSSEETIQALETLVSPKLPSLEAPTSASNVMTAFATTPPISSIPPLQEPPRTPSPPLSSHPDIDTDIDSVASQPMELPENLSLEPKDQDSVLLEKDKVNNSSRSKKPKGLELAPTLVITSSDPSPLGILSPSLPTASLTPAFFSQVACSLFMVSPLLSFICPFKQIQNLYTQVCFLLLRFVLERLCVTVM
Procedure, shortened: as §1

ETV2 = target: T4, ETV2 (Homo sapiens, UniProt O00321 1-342); settings: protein: recombinant; tags: N-terminal GST; dsDNA, one strand shown
T4 sequence: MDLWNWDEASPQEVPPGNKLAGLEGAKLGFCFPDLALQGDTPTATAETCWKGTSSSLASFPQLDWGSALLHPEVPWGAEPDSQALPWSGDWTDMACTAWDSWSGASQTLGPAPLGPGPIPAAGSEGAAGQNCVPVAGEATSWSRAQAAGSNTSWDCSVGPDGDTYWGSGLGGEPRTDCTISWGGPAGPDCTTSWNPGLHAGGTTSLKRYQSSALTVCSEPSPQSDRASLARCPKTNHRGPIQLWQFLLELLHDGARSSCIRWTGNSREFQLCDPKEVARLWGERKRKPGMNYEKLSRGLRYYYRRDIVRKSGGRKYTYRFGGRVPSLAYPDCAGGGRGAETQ
Procedure, shortened: as §1

ELF3 = target: T5, ELF3 (Homo sapiens, UniProt P78545 1-371); settings: protein: recombinant; tags: N-terminal GST; dsDNA, one strand shown
T5 sequence: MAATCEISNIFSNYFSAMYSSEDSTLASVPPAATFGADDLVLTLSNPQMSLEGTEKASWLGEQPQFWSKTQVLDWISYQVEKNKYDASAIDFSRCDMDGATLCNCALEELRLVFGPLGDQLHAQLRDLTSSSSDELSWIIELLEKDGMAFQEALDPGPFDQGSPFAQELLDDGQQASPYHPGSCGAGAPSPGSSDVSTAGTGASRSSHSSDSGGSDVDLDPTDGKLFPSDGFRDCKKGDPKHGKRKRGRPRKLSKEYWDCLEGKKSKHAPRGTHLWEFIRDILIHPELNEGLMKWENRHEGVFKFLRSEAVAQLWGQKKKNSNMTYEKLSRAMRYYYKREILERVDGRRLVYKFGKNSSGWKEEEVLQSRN
Procedure, shortened: as §1

CRX = CRX (Homo sapiens, UniProt O43186 1-299); settings: protein: recombinant; tags: N-terminal GST; dsDNA, one strand shown
Procedure, shortened: as §1

Sequence of ETV5 (P41161 whole entry): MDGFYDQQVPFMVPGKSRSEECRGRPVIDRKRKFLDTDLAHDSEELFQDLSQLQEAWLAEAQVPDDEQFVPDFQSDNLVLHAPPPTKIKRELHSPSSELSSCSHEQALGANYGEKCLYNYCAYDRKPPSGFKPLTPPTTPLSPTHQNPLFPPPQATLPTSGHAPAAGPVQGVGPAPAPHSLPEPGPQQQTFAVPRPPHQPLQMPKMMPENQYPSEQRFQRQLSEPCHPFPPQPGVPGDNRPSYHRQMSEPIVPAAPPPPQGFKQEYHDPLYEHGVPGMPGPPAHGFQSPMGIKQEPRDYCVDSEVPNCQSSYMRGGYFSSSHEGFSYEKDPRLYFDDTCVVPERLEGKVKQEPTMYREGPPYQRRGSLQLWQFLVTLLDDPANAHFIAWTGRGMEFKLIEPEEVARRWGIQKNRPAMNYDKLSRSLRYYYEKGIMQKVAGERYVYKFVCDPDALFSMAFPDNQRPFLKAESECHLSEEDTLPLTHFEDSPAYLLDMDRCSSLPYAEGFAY
Sequence of HSF1 (Q00613 whole entry): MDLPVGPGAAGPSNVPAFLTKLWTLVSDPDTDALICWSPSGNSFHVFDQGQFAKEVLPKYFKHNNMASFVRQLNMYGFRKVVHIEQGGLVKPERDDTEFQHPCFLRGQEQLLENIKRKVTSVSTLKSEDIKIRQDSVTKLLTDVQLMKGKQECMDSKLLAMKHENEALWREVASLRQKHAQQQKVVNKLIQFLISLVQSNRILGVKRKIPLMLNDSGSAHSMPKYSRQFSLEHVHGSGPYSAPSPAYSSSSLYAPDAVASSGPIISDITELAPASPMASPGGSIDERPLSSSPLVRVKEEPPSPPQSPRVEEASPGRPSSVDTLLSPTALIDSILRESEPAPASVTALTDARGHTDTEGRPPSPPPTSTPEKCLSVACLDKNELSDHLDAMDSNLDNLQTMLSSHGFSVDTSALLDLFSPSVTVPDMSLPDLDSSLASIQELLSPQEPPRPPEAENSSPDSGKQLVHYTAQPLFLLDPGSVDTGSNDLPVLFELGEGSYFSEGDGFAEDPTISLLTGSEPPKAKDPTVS
Sequence of ELF4 (Q99607 whole entry): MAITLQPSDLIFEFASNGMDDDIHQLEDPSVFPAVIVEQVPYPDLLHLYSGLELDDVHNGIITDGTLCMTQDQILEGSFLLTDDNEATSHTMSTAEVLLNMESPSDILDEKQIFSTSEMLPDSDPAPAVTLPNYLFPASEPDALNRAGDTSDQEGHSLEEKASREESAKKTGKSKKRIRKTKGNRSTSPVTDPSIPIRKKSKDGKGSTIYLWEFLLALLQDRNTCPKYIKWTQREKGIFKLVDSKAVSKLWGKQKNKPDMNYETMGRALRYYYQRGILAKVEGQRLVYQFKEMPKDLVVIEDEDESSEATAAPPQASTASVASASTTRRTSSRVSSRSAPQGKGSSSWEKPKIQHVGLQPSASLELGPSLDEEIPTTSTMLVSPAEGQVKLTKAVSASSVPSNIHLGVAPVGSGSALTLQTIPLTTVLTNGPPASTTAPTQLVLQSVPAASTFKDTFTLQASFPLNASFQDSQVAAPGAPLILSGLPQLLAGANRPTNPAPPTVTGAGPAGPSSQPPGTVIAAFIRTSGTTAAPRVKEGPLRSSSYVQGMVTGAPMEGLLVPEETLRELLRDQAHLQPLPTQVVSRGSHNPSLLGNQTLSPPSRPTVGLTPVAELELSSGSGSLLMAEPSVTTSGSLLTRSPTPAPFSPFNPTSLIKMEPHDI
Sequence of CRX (O43186 whole entry): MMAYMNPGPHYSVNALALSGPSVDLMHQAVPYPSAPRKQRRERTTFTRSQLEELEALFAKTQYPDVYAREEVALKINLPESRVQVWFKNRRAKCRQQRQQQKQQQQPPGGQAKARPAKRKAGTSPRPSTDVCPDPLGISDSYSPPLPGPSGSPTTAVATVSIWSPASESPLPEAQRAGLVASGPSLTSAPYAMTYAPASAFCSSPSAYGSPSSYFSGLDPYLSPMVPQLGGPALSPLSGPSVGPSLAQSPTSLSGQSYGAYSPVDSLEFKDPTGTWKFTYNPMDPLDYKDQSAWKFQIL

Sequence: CCTATT
- binding signal (FEV): 1.39 fold enrichment (6-mer frequency, TF over GST control)
- binding signal (ETV5): 1.51 fold enrichment (6-mer frequency, TF over GST control)
- binding signal (HSF1): 1.43 fold enrichment (6-mer frequency, TF over GST control)
- binding signal (SPIC): 1.46 fold enrichment (6-mer frequency, TF over GST control)
- binding signal (ELF4): 1.44 fold enrichment (6-mer frequency, TF over GST control)
- binding signal (ELK4): 1.37 fold enrichment (6-mer frequency, TF over GST control)
- binding signal (ETV2): 1.46 fold enrichment (6-mer frequency, TF over GST control)
- binding signal (ELF3): 1.54 fold enrichment (6-mer frequency, TF over GST control)
- binding signal (CRX): 1.67 fold enrichment (6-mer frequency, TF over GST control)
